Results as given in PubChem BioAssay (NCATS).
Results filed as inconclusive are left out. A number with no mark means an inactive call. The call rests on the fitted dose curve; in most records, active means well fitted inhibition curve with a large enough effect; inconclusive means small, poorly fitted or top-dose-only effect; inactive means flat fitted curve, though single readings scatter.

The molecules below were run against Calcium and integrin-binding protein 1 (Homo sapiens) (UniProt Q99828) (assay: Primary qHTS for Identification of Calcium Integrin Binding Protein 1 (CIB1) Competitor (AID 1508620;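 further: GST tagged CIB1 binding a fluorescein labelled alphaIIb integrin peptide tracer; top concentration of the series differs between compounds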)). Details: CIB1-GST / FITC-alphaIIb peptide fluorescence polarization; series mostly up to 114 µM; activity change, negative = inhibition: at the top concentration.
In short: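 Fluorescence polarization competition: CIB1-GST (1 uM final) preincubated with compound 15 min at room temperature, then FITC-labeled alphaIIb peptide (100 nM final) added for another 15 min. Polarization read at Ex 480/Em 540.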
On the % scale 0 is the no-effect control and ±100 the full control effect.

Sequence of Calcium and integrin-binding protein 1 (Homo sapiens) (Q99828 whole entry, looked up): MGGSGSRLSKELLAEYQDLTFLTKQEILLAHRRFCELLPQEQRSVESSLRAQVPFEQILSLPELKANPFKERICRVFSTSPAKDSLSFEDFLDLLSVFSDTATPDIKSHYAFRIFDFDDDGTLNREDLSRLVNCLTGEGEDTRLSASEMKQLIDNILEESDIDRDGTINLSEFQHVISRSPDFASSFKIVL

| Structure (SMILES) | activity change, negative = inhibition |
| --- | --- |
| CN1CCN(Cc2ccc(-c3cnc4[nH]cc(-c5ccc6[nH]ccc6c5)c4c3)cc2)CC1 | 5.27% |
| CCc1cnn2c(NCc3ccc[n+]([O-])c3)cc(N3CCCCC3CCO)nc12 (centres undefined) | -4.43% |
| Cc1ccc(NC(=O)C(=O)NC2CC(C)(C)NC(C)(C)C2)cc1 | -1.53% |
| Cn1cc(S(=O)(=O)c2ccc(Cl)cc2)c2cccc(N3CCNCC3)c21 | -9% |
| CC(C)(C)c1ccc(S(=O)(=O)Nc2ccc(Cl)cc2C(=O)c2cc[n+]([O-])cc2)cc1 | -5.23% |
| COC(=O)C1=CO[C@@H](O[C@@H]2O[C@H](CO)[C@@H](O)[C@H](O)[C@H]2O)[C@@H]2[C@@](C)(O)[C@@H](OC(=O)/C=C/c3ccc(O)cc3)C[C@]12O | 1.84% [at 57.7 µM] |
| C[C@@H]1CC[C@@]2(OC1)O[C@H]1C[C@H]3[C@@H]4CC=C5C[C@@H](O)CC[C@]5(C)[C@H]4CC[C@]3(C)[C@H]1[C@@H]2C | -0.722% [at 57.7 µM] |
| CCOC(=O)CCN(C(=O)c1ccc2c(c1)nc(CNc1ccc(C(=N)N)cc1)n2C)c1ccccn1 | 6% |
| COc1cc(Nc2nc3c(s2)CCCC3c2ccc(F)cc2)ccc1-n1cnc(C)c1 (centres undefined) | -10% |
| OC[C@H]1O[C@@H](OCCc2ccccc2)[C@H](O[C@@H]2OC[C@](O)(CO)[C@H]2O)[C@@H](O)[C@@H]1O | 1.94% [at 57.7 µM] |
| CN1CCc2nc(C(=O)N[C@@H]3C[C@@H](C(=O)N(C)C)CC[C@@H]3NC(=O)C(=O)Nc3ccc(Cl)cn3)sc2C1 | 1.81% |
| C[C@H]1C(=O)N2c3ccccc3[C@@]3(O)C[C@@H]4C(=O)N[C@](C)(c5nc6ccccc6c(=O)n54)N1[C@@H]23 | -1.47% [at 57.7 µM] |
| C[C@@H]1O[C@@H](O[C@H]2[C@H](OC(=O)[C@]34CCC(C)(C)C[C@H]3C3=CCC5[C@@]6(C)CC[C@H](O[C@@H]7O[C@H](C(=O)O)[C@@H](O)[C@H](O)[C@H]7O[C@@H]7O[C@H](CO)[C@H](O)[C@H](O)[C@H]7O)[C@@](C)(C=O)C6CC[C@@]5(C)[C@]3(C)C[C@H]4O)O[C@H](C)[C@H](O[C@@H]3O[C@H](C)[C@H](O)[C@H](O)[C@H]3O)[C@@H]2O)[C@H](O)[C@H](O)[C@H]1O[C@@H]1OC[C@@H](O)[C@H](O[C@@H]2O[C@H](CO)[C@@H](O)[C@H](O)[C@H]2O)[C@H]1O (some centres undefined) | -0.579% [at 12.4 µM] |
| CC1CC(C(O)C(C)(C)O)OC2CC3(C)C4(C)CCC5C(C)(C)C(=O)CCC5(C)C4CCC3(O)C12O (centres undefined) | 1.07% [at 57.7 µM] |
| CCC(=O)O[C@H]1C(C)(C)[C@H]([C@@H](O)C(=O)OC)[C@]2(C)C(=O)[C@@]1(O)[C@H]1O[C@]13C1CC(=O)O[C@@H](c4ccoc4)[C@]1(C)CCC32 (some centres undefined) | -9.3% [at 30.2 µM] |
| C=C(C)C1CCC2(C(=O)O)CCC3(C(=O)O)C(CCC4C5(C)CCC(O)C(C)(C(=O)O)C5CCC43C)C12 (centres undefined) | -0.535% [at 57.7 µM] |
| COc1cc(O)cc(/C=C/c2ccc(O[C@@H]3O[C@H](CO)[C@@H](O)[C@H](O)[C@H]3O)cc2)c1 | 4.47% [at 57.7 µM] |
| CN[C@H](CC(C)C)C(=O)N[C@H]1C(=O)N[C@@H](CC(N)=O)C(=O)N[C@H]2C(=O)N[C@H]3C(=O)N[C@H](C(=O)N[C@H](C(=O)O)c4cc(O)cc(O)c4-c4cc3ccc4O)[C@H](O[C@H]3C[C@](C)(N)[C@@H](O)[C@H](C)O3)c3ccc(c(Cl)c3)Oc3cc2cc(c3O[C@@H]2O[C@H](CO)[C@@H](O)[C@H](O)[C@H]2O[C@H]2C[C@](C)(NCc3ccc(-c4ccc(Cl)cc4)cc3)[C@@H](O)[C@H](C)O2)Oc2ccc(cc2Cl)[C@H]1O | 2.49% [at 30.2 µM] |
| CO[C@H]1C[C@@H]2CC[C@@H](C)[C@@](O)(O2)C(=O)C(=O)N2CCCC[C@H]2C(=O)O[C@H]([C@H](C)C[C@H]2CC[C@@H](OP(C)(C)=O)[C@H](OC)C2)CC(=O)[C@H](C)/C=C(\C)[C@@H](O)[C@@H](OC)C(=O)[C@H](C)C[C@H](C)/C=C/C=C/C=C/1C | -5.59% [at 57.7 µM] |
| CC(C)=CCC/C(C)=C/CO[C@@H]1O[C@H](CO)[C@@H](O)[C@H](O)[C@H]1O | 1.25% [at 57.7 µM] |
| OC/C=C/C=C/[C@H]1Cc2cc(O)cc(O)c2O1 | -16% |
| Cn1c2ccc(F)cc2c2c(C(=O)N3CCCC3)cn(-c3ccccc3)c(=O)c21 | -2.92% |
| C=CC(C)(CC/C=C(\C)C(=O)OC)OC1OC(COC(=O)CC(C)(O)CC(=O)O)C(OC2OC(CO)C(O)C(O)C2O)C(O)C1O (centres undefined) | 2.04% [at 30.2 µM] |
| Cc1cnc(Nc2ccc(F)cc2Cl)nc1-c1c[nH]c(C(=O)NC(CO)c2cccc(Cl)c2)c1 (centres undefined) | -17.7% |
